esBAF inh: inhibitors of esBAF chromatin remodeling in mouse ES cells | Bmi1-luciferase knock-in reporter, 24 h; 100% = twice the neutral-well signal | reporter increase, % at 12.5 µM | 2% of 350,000 active | AID 602393; in the data active = activation above about 40%; inconclusive = no clear call, values can overlap the other calls;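 also: 0% = median of the plate's neutral control wells and 100% = double that signal; a rise in the Bmi1 reporter signal indicates esBAF inhibition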
MITF TRPM1 HTS: MITF TRPM1 promoter activation in melanoma cells; SK-MEL-5 TRPM1-promoter luciferase, 24 h; % of positive control, neutral wells = 0; activation, % at 12.5 µM; 0.75% of 300,000 active; AID 588334;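 active = mean activation of at least 80% with every replicate also reaching 80%; inconclusive = mean reaches 80% but some replicate falls short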;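 also: 0% = neutral control wells and 100% = parthenolide positive control wells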
Wnt act: activates Wnt/beta-catenin signaling in a reporter cell assay. activation, % at 9.35 µM. 1.2% of 300,000 active. AID 743398. activator, plate reader; in the data active = activation above about 30%, passing the limit was not always enough; inconclusive = no clear call, values can overlap the other calls;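 also: 0% = neutral control wells and 100% = positive control wells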
LMP1 NFkB inh: Epstein-Barr LMP1 NF-kappaB reporter inhibition. LMP1-induced NF-kappaB luciferase reporter cells, luminescence. inhibition, % at 12.5 µM. 0.69% of 350,000 active. AID 504558; in the data active = inhibition above about 41%; inconclusive = no clear call, values can overlap the other calls;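 also: 0% = neutral control wells and 100% = reference inhibitor control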
C2C12 statin: suppression of simvastatin myotoxicity | rescue of ATP level, % at 7.49 µM | AID 602340 | 0.78% of 330,000 active | C2C12 myotubes + simvastatin, ATP luminescence, 48 h; scaled: DMSO 0, geranylgeraniol control 100;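 active = mean ATP rescue above about 67%, or every replicate alone reaching that limit, limit read from the data, passing the limit was not always enough; inconclusive = no clear call, values can overlap the other calls; inactive = mean under the limit and some replicate under it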;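 also: myotubes were challenged with 10 µM simvastatin during compound exposure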
MITF TRPM1 inh: MITF TRPM1 promoter inhibition in SK-MEL-5 cells | inhibition, % at 12.5 µM | 0.83% of 330,000 active | SK-MEL-5 TRPM1 promoter luciferase, 24 h;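 active = mean inhibition across replicates of 60% or more, whatever share of single replicates reaches that level; inconclusive = some that reach 60%, reason not given; inactive = mean inhibition across replicates below 60%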
esBAF Ring1 qPCR: confirmation of esBAF inhibitors: Ring1 de-repression in mouse ESCs; 550 tested, under 10 active; mouse ESC E14, Ring1 mRNA RT-qPCR fold change; shares compounds with esBAF inh; fold change at 33 µM;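 active = Ring1 gene expression raised more than 2-fold over untreated cells in both replicates at either tested dose; inconclusive = only one replicate above 2-fold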;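 also: Ring1 transcript normalised to actin housekeeping signal by TaqMan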
Fgf4 repress: esBAF inhibition confirmed by Fgf4 repression; shares compounds with esBAF inh; mouse ESC E14, Fgf4 mRNA qPCR fold change; hits give low values; Fgf4 expression fold change at 33 µM; 4% of 550 active; AID 743177;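 active = Fgf4 expression under 0.8 fold of control in both repeat measurements at one or both tested doses; inconclusive = under 0.8 fold in just a single repeat measurement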;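 also: Fgf4 transcript normalised to actin in duplex TaqMan qPCR; cells exposed to compound for 24 h before lysis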
Bmi1 derepress: esBAF inhibition confirmed by Bmi1 de-repression | shares compounds with esBAF inh | mouse ESE14 ES cells, Bmi1 mRNA qPCR fold; hits give high values | fold change at 33 µM | 550 tested, under 10 active | AID 743180;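 active = Bmi1 expression fold change above 6 at either tested concentration, seen in replicate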;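 also: higher fold means more Bmi1 de-repression and stronger esBAF inhibition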
A549 tox SP: A549 cell cytotoxicity; shares compounds with esBAF inh; plate reader; cell viability change % (negative = cytotoxic), % at 25 µM, hits read low; 550 tested, under 10 active; AID 743188; call rule not given here
HepG2 tox SP: cytotoxicity in HepG2 cells; shares compounds with esBAF inh; 4% of 550 active; activity change, negative = inhibition, % at 25 µM; AID 743189; plate reader; hits give low values; in the data active = activity change below about -50%
HEK293 cytotox SP: cytotoxicity in HEK293 cells; plate reader; activity change, negative = inhibition, % at 25 µM, hits read low; shares compounds with esBAF inh; 3% of 550 active; in the data active = activity change below about -38%, passing the limit was not always enough
Numbers without * were called inactive; ? = inconclusive; . = no result shown. Shown are actives, neighbours in structure and some others; about 4% of the full set was active somewhere.

SMILES	esBAF inh	MITF TRPM1 HTS	Wnt act	LMP1 NFkB inh	C2C12 statin	MITF TRPM1 inh	esBAF Ring1 qPCR	Fgf4 repress	Bmi1 derepress	A549 tox SP	HepG2 tox SP	HEK293 cytotox SP
CN(CC(=O)Nc1c(Cl)cccc1Cl)C(=O)CNC(=O)c1sc2ccccc2c1Cl	35	.	2	-4	1	.	.	.	.	.	.	.
Clc1ccc(-c2nc(Cc3ccccc3)no2)cc1	70*	106*	.	-38	-4	-94	1.1	0.93	1.2	-16	-13	-13
C=CCn1c(O)c(C=Nc2ccccc2)sc1=S	68*	45	7	-16	2	-44	1	0.84	1.4	-6	-21	-11
O=C(NC1CCCC1)c1cc(-c2ccccc2O)on1	61*	106*	2	-36	-47	-102	1.3	0.8	1.4	-13	9	-6
Cc1ccc(OCc2cnc(Cl)s2)c(C)c1	84*	77	5	-17	6	-81	1.1	0.95	1.8	2	-36	-6
O=C(CCNS(=O)(=O)c1cccs1)N1CCc2ccccc2C1	68*	42	-4	2	5	-42	1.2	0.97	1.6	-13	-26	-5
Cc1ccc(OCn2c(=O)sc3ccccc32)cc1	66*	74	17	-11	1	-80	1.1	1.2	1.4	-10	-11	-16
CCCC#Cc1cnc2c(c1)C(=O)N([C@H](C)CO)C[C@H](C)[C@@H](CN(C)C(=O)C1CCC1)O2	-5	.	.	.	20	.	.	.	.	.	.	.
O=C(Nc1cc(Cl)ccc1Cl)c1ccc(-c2ccccc2)cc1	.	8	-2	-21	.	-7	.	.	.	.	.	.
O=c1cccccc1NCc1ccccc1	21	.	12	-7	4	-23	.	.	.	.	.	.
CN1CCCCN2[C@H](C1)[C@H](c1ccc(-c3ccccc3)cc1)[C@@H]2CO	-5	.	.	.	-15	.	.	.	.	.	.	.
COC(=O)C1CCc2c(ccc3c2CCCC3)C1=O (configuration not stated)	60*	101*	-4	-25	4	-100	1.1	0.96	1.3	-13	2	-14
O/N=C\c1cnc(N2CCN(c3ccccc3)CC2)s1	84*	?	-1	-25	7	-88	0.95	0.85	1.6	-7	-36	-8
CCOc1ccc(C(F)(F)F)cc1NC(=O)COc1ccc(C(F)(F)F)cc1[N+](=O)[O-]	-14	.	.	-2	-8	0	.	.	.	.	.	.
Cn1c(=O)cc(OCCCC(=O)NCc2ccc3c(c2)OCO3)c2ccccc21	-9	.	3	-9	6	.	.	.	.	.	.	.
Cc1cc(=O)oc2cc(NC(=O)c3cccc(F)c3)ccc12	68*	52	20	-22	3	-55	1.2	0.92	0.95	-8	-13	0
O=C(N/N=C/c1ccc(O)cc1)c1cc(-c2ccc3c(c2)OCO3)n[nH]1	23	6	0	-7	3	-3	.	.	.	.	.	.
CCn1c(COc2ccccc2C)nc2ccccc21	65*	?	.	-12	8	-84	1.1	0.94	1.8	-7	1	-14
COc1ccccc1C(=O)Nc1sc2c(c1C#N)CCC2	59*	14	.	-32	2	-11	0.9	0.81	1.6	1	-28	-10

Screens deposited in PubChem BioAssay by Broad Institute.
